# Assay results from the supplement of paper PMC6555819.
# Test system: VDR:RXRa (NR concentration 270 nM, RXRa partner concentration 90 nM)
# Experiment: PBM binding z-score (relative to random genomic background probes); higher = stronger binding; sequences stand for … in GC…GCGATTGACAGCGTAGAATGAAGG
# Procedure: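 Protein-binding microarray (Agilent 4x180K custom design, double-stranded 60-nt probes: 5' GC cap, 34-nt variable region, 24-nt constant primer region; full probe sequence given). Purified or IVT nuclear receptor:RXRα heterodimers (3:1 NR:RXRα, mostly 270:90 nM) or homodimers were incubated for 1 h in PBS with 2% milk and no ligand, then detected with Alexa488 antibodies. Fluorescence from o1-orientation probes (~5 replicates averaged) was converted to z-scores against 500 random hg19 background probes. Variable regions are seed direct-repeat (DR0–DR5) sites, all their single-nucleotide variants and half-site ablations.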
row,Sequence,PBM binding z-score
1,AATACAGGGTCATCGTAAGCCAGAGTACGCACAG,4.87
2,CCTACTGGGCCATTCAGAGGTCAGTGATCATATG,1.59
3,CTACCAACGTGAACAAGGTCGTTGATTACTATTC,2.05
4,TCTACTAGTTGATTAGGGCAACCGAAACAGCGGA,0.208
5,CGAACTAGGACAGAACAGGACAGTGAAGGATGAT,-0.358
6,CGTCCAAGGTCAGCAGGTCAGCGAAAGCGACGTG,4.26
7,AGAATGAGGTTATACGTAGATCATGGAAGAAAGT,1.72
8,TCTGCTAGGTCAACGATGGTCAGGTAATCTGCTA,1.78
9,CTCGAAAGGTCGTGCTCAGGGGAGTATACCAAAC,3.14
10,CGTCCAAGGTCATAGGAGGTCAGGGAAGACAGAT,6.49
11,ATCTCTAGGTAACAAGTTCGGTGAAAGAGAGGAC,0.955
12,TCAGATAGGTAAAAGGTGAAAGTCGGTGTGGTAA,0.851
13,CTCGAAAGGTCGTGATCAGGTGAGTATACCAAAC,3.22
14,GCGACTGGGGCATCAGCAGCTTACCATAACTTAA,-0.708
15,ACTTACGGGTCAACGAGGTTATAACACGCGTATA,7.9
16,CTCGAAAGGGCGGTTGAGGTGAGTATACGGATAA,-0.045
17,CCTTGCGGGTCACTCCAGGTTATAGCATCGGAGT,3.51
18,CGTCGAAGGTCAAGGTCAGTGAAAGAGACTCGAA,4.25
19,ATATGTAGCTTACATCCGGGTCATTCAGGCTATG,2.82
20,TAGCCTAGGTCATTCGGGCCAGTATAGTGTCGGC,3.94

row,Sequence,PBM binding z-score
1,CCGACTGGGGCGTAAGGTTACCATAAGCCAGCCC,0.154
2,CCAGACAGGTGAGGAGGTAACTCAGCCTCGATTA,0.00298
3,TCCTGTAGATCAATAGAGGTTAAGAAAGTGCGCT,1.67
4,CCTACTGGGCCATTCAGAGTTCATTGATCATATG,3.5
5,ACTCGGAGGACAAAGGTCAGTGCTACGCCAGTGA,2.82
6,TCATATATGTAAAGGTGAAAGTCGAACGATATGA,1.17
7,CCTAGCAGGCCAGCGTCACTCAAGCATTTCGCTT,-0.645
8,CGTCCAAGGTCAGAGAGGTCGGTGAATGCCGAGT,6.24
9,ACTATTAGTTGCCTTAGGGCAACCGATACGACGC,-0.026
10,TAGCGTAGGTCATGCGGGCCAGTATAGTGTCGGC,3.33
11,CCTAACAGGCCAGGGTCACTCAAGCATTTCGCTT,2.86
12,AGTCAAAGTTCATCTAGGTAGCGTAAGATATGCT,4.94
13,ATCGAAAGGTCGACGAGGTGAGTATACACCGTTT,5.23
14,ATCTCTAGGTATAGTTCAGTGAAAGATCGATAGA,1.04
15,ACTTACGGTTCAACGAGGTTATAGCACGCGTATA,7.06
16,CCTAGCAGGCCAGGGTCATTCAAGCATTTCGCTT,3.48
17,ACAGACAGGTGATGAAGGTAAATCAGGCTATCAT,0.133
18,CGTCCAAGGTCAAAGCTAGGTCAGTGAAAGCATT,5.25
19,TCTGCTAGGTCAATTGGTCAGCTAACGAGCTGCC,0.925
20,CCAGACAGGTCAGAAGGTAACTCAGCCTCGATTA,1.44
